The source of these data is PubChem BioAssay (NCI).

Compounds without any hit were thinned out: in the full panel of roughly 83,000, 20% have a hit.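 Each cell line was grown in a 96-well plate and treated with one concentration of compound for 48 hours. Values below 10 were considered active.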 A number with no mark means an inactive call. Activity calls are given as the source filed them.

This assay deals with NCI/ADR-RES ovarian. The assay can be described thus: NCI-60 one-dose screen, 48 h (100 = growth as untreated, 0 = no growth, -100 = all killed). Particulars: 10 µM unless noted.
`O=S(=O)(NCCNc1nccc(-n2cnc3ccccc32)n1)c1ccc(C(F)(F)F)cc1`: the growth was 55.9%. In the case of `CC(C)(C)c1ccc(C(=O)Nc2sc3c(c2C(N)=O)CC/C(=N\O)C3)cc1` it was 11.7%. In the case of `CC(=O)c1nnn(-c2c(C(=O)n3nc(C)cc3C)sc(=S)n2-c2ccccc2)c1C` it was 111%.

As to `CNC(=O)c1c(NC(=O)c2ccccc2C(F)(F)F)sc2c1CCC(=O)C2`, the growth is 28.1%. In the case of `O=C(NNc1nc2cc(F)c(F)cc2n2cccc12)c1cnccn1` it was 2.66% (active). Turning to `COc1cc(Nc2c(C#N)cnn3cc(-c4cnn(CC(C)(C)O)c4)cc23)ccc1Cl`, the growth is 46.5%. Take `CCCCCCCn1cc2c(N[C@H](C)c3ccccc3)ncnc2n1`: the growth is 102%. In the case of `O=C(Cn1cc(-c2ccccc2)nn1)Nc1nc(-c2ccc(Cl)cc2)cs1` it was 102%; in that of `CCOC(=O)C(=O)CC(=O)N1C(=S)NC(=O)C1CC(C)C` (centres undefined), 95.3%. In the case of `O=C1Nc2ccccc2/C1=C/c1ccc(CO)n1-c1ccc(Cl)cc1` it was 33.9%. In the case of `CCO/C=N/C1=C(C#N)C(c2ccc(OC)cc2)c2sc3c(CC)cccc3c2O1` (centres undefined) it was 10.3%; in that of `O=C1[C@@H]2Cc3c([nH]c4ccccc34)[C@H](c3c(Cl)cccc3Cl)N2C(=O)CN1C1CCN(CC2CCCCC2)CC1`, 74.9%. With `Cc1nn(-c2ccccc2)c2ncnc(N/N=C/c3cccc(O)c3)c12`, the growth is 23.3%.

Turning to `CS(=O)(=O)Nc1cc(-c2ccc3ncc(C#N)c(NCc4cccc(F)c4)c3c2)cnc1Cl`, the growth is 23.4%.
